Experimental data as given in PMC5540273 (PLoS ONE, 2017).

Tested on: RET
Conditions: concentration: 1 μM, replicates: in singlicate; n = 1
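Note: KINOMEscan kinase panel screen.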

| Structure (SMILES) | %Inh [%] |
| --- | --- |
| COc1ccc(Nc2ncc(C#N)c(Nc3ccccc3C(N)=O)n2)cc1N1CCN(C)CC1.Cl [GSK1558669] | 99.9 |
| O=C(Nc1cccc(-c2nn3ncccc3c2-c2ccnc(Nc3cccc(C(F)(F)F)c3)n2)c1)c1c(F)cccc1F [GSK299495] | 64 |
| Cc1cccc(-c2nc(Nc3ccc4ncsc4c3)c3ccccc3n2)n1 [GW867588] | 0 |
| Cl.Nc1ncnc2occ(-c3ccc(NC(=O)Nc4cc(C(F)(F)F)ccc4F)cc3)c12 [SB-707548] | 100 |
| C[C@@H](Oc1cc(-n2cnc3ccc(NC(=O)NC(C)(C)C)cc32)sc1C(N)=O)c1ccccc1Cl [GSK346294] | 24 |
| c1ccc(-c2cc(-c3c[nH]nc3-c3ccccn3)ccn2)cc1 [GW576604] | 16 |
| Cc1nnc(-c2ccc3occ(-c4ccc(C(C)O)cc4)c3c2)o1 (stereo not shown) | 11 |
| CC(C)Oc1ccc2c(-c3ccnc(Nc4ccc(N5CCN(C)CC5)cc4)n3)cnn2n1 [GW696155] | 56 |
| NS(=O)(=O)c1cccc(-c2ccc3ncc(N4CCOCC4)nc3c2)c1 [GSK1535721] | 0 |
| Fc1ccc(-c2ncn(CCCN3CCOCC3)c2-c2ccccn2)cc1 [SB-211742] | 7 |
| CN(C1=C(c2ccccc2)C(=O)NC1=O)c1ccccc1 [SB-334860] | 0 |
| CCc1nc(-c2cccc(C)c2)c(-c2ccnc(NCc3ccccc3)c2)s1 | 4 |
| O=C(NCCNc1ccnc(Nc2ccc(F)cc2)n1)Nc1ccccc1F [GSK1379880] | 5 |
| O=c1cc(N2CCOCC2)nc2n(Cc3cccc(F)c3)ccn12 [GSK2297430] | 31 |
| CC(C)(C)n1cnc2c(N)ncnc21 [SKF-97359] | 19 |
| O=c1cc(N2CCOCC2)nc2n(Cc3cccc(C(F)(F)F)c3)ccn12 [GSK2297543] | 0 |
| Cc1cccc(Cn2ccn3c(=O)cc(N4CCOCC4)nc23)c1 [GSK2297542] | 13 |
| O=C(NCCNc1ccnc(Nc2ccc(F)cc2)n1)c1cc2ccccc2s1 [GSK1379874] | 0 |

| Structure (SMILES) | %Inh [%] |
| --- | --- |
| Cn1ccc2ncnc(Oc3ccc(NC(=O)Nc4ccncc4)c(Cl)c3)c21 | 1 |
| COc1ccc(COc2cc(-n3cnc4ccccc43)sc2C(N)=O)cc1 [GSK1024304] | 26 |
| Cc1ccc(C(=O)NCC(N)=O)cc1-n1c(C)cc(OCc2ccc(F)cc2F)c(Br)c1=O | 5 |
| Cc1ccc(NC(=O)c2ccnc(N3CCN(C)CC3)c2)cc1-c1ccc(C(=O)NCC2CC2)cc1 [GW775604] | 0 |
| Fc1ccc(-c2nn3c(OCC(F)(F)F)cccc3c2-c2ccncc2)cc1 [GW514784] | 0 |
| Fc1ccc(-c2ncn(CCCN3CCOCC3)c2-c2cccnc2)cc1 [SB-211743] | 3 |
| O=C(NOCC1CC1)c1ccc(F)c(F)c1Nc1ccc(I)cc1Cl | 17 |
| O=C(Nc1n[nH]c2cc(-c3cccc(F)c3)ccc12)C1CC1 [SB-735464] | 0 |
| COc1ccc(Nc2nccc(N3CCC(NC(=O)Nc4cccc(C(C)=O)c4)C3)n2)cc1 (stereo not shown) [GSK1379731] | 0 |
| N#Cc1ccc(-c2cc(-c3c[nH]nc3-c3ccccn3)ccn2)cc1 [GW693028] | 12 |
| COC(=O)Nc1nc2cc(Oc3ccc(NC(=O)Nc4cc(F)ccc4F)cc3)ccc2[nH]1.Cl [GW701424] | 95.1 |
| O=c1cc(N2CCOCC2)nc2n(Cc3cccc4ccccc34)ccn12 [GSK2333389] | 80 |
| c1ccc(-c2n[nH]cc2-c2ccnc3ccccc23)nc1 [GW271431] | 0 |
| Nc1nccc(-c2c(-c3ccc(F)cc3)ncn2C2CCN(CC(F)(F)F)CC2)n1 [SB-236560] | 12 |
| NCC(NC(=O)c1cc(-c2cn[nH]c2)c(-c2ccnc3[nH]ccc23)s1)c1ccccc1.O=C(O)C(F)(F)F.O=C(O)C(F)(F)F (stereo not shown) [GSK1325775] | 18 |
| Cc1c2ccc(N(C)c3ccnc(Nc4cccc(S(N)(=O)=O)c4)n3)cc2nn1Cc1ccccc1.Cl.Cl [GW787226] | 99.9 |
| COc1ccc(S(=O)(=O)NC2CCN(c3cc(C)nc(Nc4cccc(C#N)c4)n3)CC2)cc1.O=C(O)C(F)(F)F [GSK1653539] | 0 |

Tested on: RIOK1
Conditions: concentration: 1 μM, replicates: in singlicate; n = 1

| Structure (SMILES) | %Inh [%] |
| --- | --- |
| COc1ccc(Nc2ncc(C#N)c(Nc3ccccc3C(N)=O)n2)cc1N1CCN(C)CC1.Cl [GSK1558669] | 100 |
| O=C(Nc1cccc(-c2nn3ncccc3c2-c2ccnc(Nc3cccc(C(F)(F)F)c3)n2)c1)c1c(F)cccc1F [GSK299495] | 22 |
| Cc1cccc(-c2nc(Nc3ccc4ncsc4c3)c3ccccc3n2)n1 [GW867588] | 20 |
| Cl.Nc1ncnc2occ(-c3ccc(NC(=O)Nc4cc(C(F)(F)F)ccc4F)cc3)c12 [SB-707548] | 0 |
| C[C@@H](Oc1cc(-n2cnc3ccc(NC(=O)NC(C)(C)C)cc32)sc1C(N)=O)c1ccccc1Cl [GSK346294] | 56 |
| c1ccc(-c2cc(-c3c[nH]nc3-c3ccccn3)ccn2)cc1 [GW576604] | 37 |
| Cc1nnc(-c2ccc3occ(-c4ccc(C(C)O)cc4)c3c2)o1 (stereo not shown) | 0 |
| CC(C)Oc1ccc2c(-c3ccnc(Nc4ccc(N5CCN(C)CC5)cc4)n3)cnn2n1 [GW696155] | 99.9 |
| NS(=O)(=O)c1cccc(-c2ccc3ncc(N4CCOCC4)nc3c2)c1 [GSK1535721] | 22 |
| Fc1ccc(-c2ncn(CCCN3CCOCC3)c2-c2ccccn2)cc1 [SB-211742] | 27 |
| CN(C1=C(c2ccccc2)C(=O)NC1=O)c1ccccc1 [SB-334860] | 0 |
| CCc1nc(-c2cccc(C)c2)c(-c2ccnc(NCc3ccccc3)c2)s1 | 10 |
| O=C(NCCNc1ccnc(Nc2ccc(F)cc2)n1)Nc1ccccc1F [GSK1379880] | 17 |
| O=c1cc(N2CCOCC2)nc2n(Cc3cccc(F)c3)ccn12 [GSK2297430] | 35 |
| CC(C)(C)n1cnc2c(N)ncnc21 [SKF-97359] | 2 |
| O=c1cc(N2CCOCC2)nc2n(Cc3cccc(C(F)(F)F)c3)ccn12 [GSK2297543] | 26 |
| Cc1cccc(Cn2ccn3c(=O)cc(N4CCOCC4)nc23)c1 [GSK2297542] | 26 |
| O=C(NCCNc1ccnc(Nc2ccc(F)cc2)n1)c1cc2ccccc2s1 [GSK1379874] | 23 |

| Structure (SMILES) | %Inh [%] |
| --- | --- |
| Cn1ccc2ncnc(Oc3ccc(NC(=O)Nc4ccncc4)c(Cl)c3)c21 | 0 |
| COc1ccc(COc2cc(-n3cnc4ccccc43)sc2C(N)=O)cc1 [GSK1024304] | 0 |
| Cc1ccc(C(=O)NCC(N)=O)cc1-n1c(C)cc(OCc2ccc(F)cc2F)c(Br)c1=O | 1 |
| Cc1ccc(NC(=O)c2ccnc(N3CCN(C)CC3)c2)cc1-c1ccc(C(=O)NCC2CC2)cc1 [GW775604] | 0 |
| Fc1ccc(-c2nn3c(OCC(F)(F)F)cccc3c2-c2ccncc2)cc1 [GW514784] | 39 |
| Fc1ccc(-c2ncn(CCCN3CCOCC3)c2-c2cccnc2)cc1 [SB-211743] | 17 |
| O=C(NOCC1CC1)c1ccc(F)c(F)c1Nc1ccc(I)cc1Cl | 7 |
| O=C(Nc1n[nH]c2cc(-c3cccc(F)c3)ccc12)C1CC1 [SB-735464] | 66 |
| COc1ccc(Nc2nccc(N3CCC(NC(=O)Nc4cccc(C(C)=O)c4)C3)n2)cc1 (stereo not shown) [GSK1379731] | 42 |
| N#Cc1ccc(-c2cc(-c3c[nH]nc3-c3ccccn3)ccn2)cc1 [GW693028] | 0 |
| COC(=O)Nc1nc2cc(Oc3ccc(NC(=O)Nc4cc(F)ccc4F)cc3)ccc2[nH]1.Cl [GW701424] | 0 |
| O=c1cc(N2CCOCC2)nc2n(Cc3cccc4ccccc34)ccn12 [GSK2333389] | 8 |
| c1ccc(-c2n[nH]cc2-c2ccnc3ccccc23)nc1 [GW271431] | 58 |
| Nc1nccc(-c2c(-c3ccc(F)cc3)ncn2C2CCN(CC(F)(F)F)CC2)n1 [SB-236560] | 32 |
| NCC(NC(=O)c1cc(-c2cn[nH]c2)c(-c2ccnc3[nH]ccc23)s1)c1ccccc1.O=C(O)C(F)(F)F.O=C(O)C(F)(F)F (stereo not shown) [GSK1325775] | 99.4 |
| Cc1c2ccc(N(C)c3ccnc(Nc4cccc(S(N)(=O)=O)c4)n3)cc2nn1Cc1ccccc1.Cl.Cl [GW787226] | 0 |
| COc1ccc(S(=O)(=O)NC2CCN(c3cc(C)nc(Nc4cccc(C#N)c4)n3)CC2)cc1.O=C(O)C(F)(F)F [GSK1653539] | 5 |
